# Assay outcomes: PubChem, National Center for Advancing Translational Sciences (NCATS)
# SW480 rereplic: induces DNA re-replication in SW480 colon adenocarcinoma cells | SW480 DNA re-replication, Hoechst DNA content imaging, 48 h | Potency, µM (highest dose often 46.1 µM), inactives show top-dose re-replication activation, most hits filed as activators | hit rate 1.8% among 340,000 | AID 624297; also: % of control where 0% means no effect; nearly all actives have a fitted effect of over 55% in size
#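 Treated cells incubate 48 hr (37 C, 5% CO2), are stained 40 min with Hoechst, and nuclear fluorescence is enumerated; a rise in nuclei with high DNA signal marks re-replication.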
# PINK1 expr mod: modulators of PINK1 expression. PINK1 immunofluorescence, high-content cytometry, 24 h. Potency, µM (highest dose often 76.6 µM), without a hit: at the top dose activation (PINK1 increase), usual class: activators. hit rate 0.2% among 410,000; active = well fitted activation curve with a large enough effect; inconclusive = small, poorly fitted or top-dose-only effect; cell line not stated here; also: % of control where 0% means no effect; nearly all actives have a fitted effect of over 65% in size
#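 Compound titrations (5 concentrations, 24 h) on a stable cell line; DMSO and CCCP controls. Endpoint: fixed-cell PINK1 immunofluorescence with mitochondrial, cell and nuclear markers, scanned by microplate cytometer.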
# KB-V1 MDR tox: kills drug-selected multidrug resistant KB-V1 cells; KB-V1 MDR cells viability, CellTiter-Glo, 72 h; Potency, µM (top dose mostly 46.1 µM), most hits filed as cytotoxic; hit rate 3.4% among 400,000; AID 1347076; also: % is scaled to controls: 0 for no effect and ±100 for the full control effect; nearly all actives have a fitted effect of over 60% in size
#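 Cytotoxicity via CellTiter-Glo luminescence after 72 h compound exposure at 37 degrees C. Cells: drug-selected KB-V1 line, DMEM phenol-red free plus 10% FBS. Compounds tested at multiple concentrations; normalized data fitted to concentration-effect curves.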
# MCF10A rereplic: induces DNA re-replication in MCF 10a normal breast cells; AID 624296; hit rate 2.9% among 350,000; Potency, µM (highest dose often 46.1 µM), without a hit: at the top dose activity, positive = re-replication, actives largely listed as activators; MCF 10A DNA re-replication, Hoechst nuclear intensity, 48 h; also: % of control where 0% means no effect; nearly all actives have a fitted effect of over 50% in size
# KB-3-1 tox: KB-3-1 parental cell cytotoxicity; KB-3-1 viability, CellTiter-Glo ATP luminescence, 72 h; Potency, µM (highest dose often 46.1 µM), hits mostly cytotoxic; hit rate 1.4% among 400,000; also: % is scaled to controls: 0 for no effect and ±100 for the full control effect; nearly all actives have a fitted effect of over 60% in size
#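 Parental KB-3-1 viability, qHTS format: 72 h compound exposure, 37 °C; CellTiter-Glo; media-only wells and DMSO plates as controls; concentration-effect fits on corrected data.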
# PTAP TSG101 blk: blocks PTAP/TSG101 interaction to inhibit HIV-1 budding; Q99816; Fluorescence polarization, FITC-PTAP peptide / Tsg101 binding; Potency, µM (titrated, usually from 115 µM), for inactives: at the top dose activity change, negative = inhibition, most hits filed as inhibitors; 340,000 tested, under 10 active; active = well fitted inhibition curve with a large enough effect in the main read-out, with a control signal flat, not every such curve was filed as active; inconclusive = small, poorly fitted or top-dose-only effect, or effect the other way, or a change in a side signal; inactive = no such curve, though single readings can be large or run the other way; also: % of control where 0% means no effect
# Target sequence (Q99816 whole entry, looked up): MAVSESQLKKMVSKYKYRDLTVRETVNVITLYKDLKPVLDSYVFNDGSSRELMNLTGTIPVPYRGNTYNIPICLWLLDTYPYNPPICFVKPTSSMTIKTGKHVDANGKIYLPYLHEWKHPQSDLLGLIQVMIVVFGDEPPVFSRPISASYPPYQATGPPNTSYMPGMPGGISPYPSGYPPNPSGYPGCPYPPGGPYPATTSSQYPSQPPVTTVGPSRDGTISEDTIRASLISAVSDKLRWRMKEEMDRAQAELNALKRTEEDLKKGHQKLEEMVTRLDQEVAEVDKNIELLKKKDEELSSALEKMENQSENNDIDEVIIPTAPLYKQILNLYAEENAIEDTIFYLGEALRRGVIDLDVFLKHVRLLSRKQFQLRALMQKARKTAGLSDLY
#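 Steps: Tsg101 binding domain dispensed (10 uM final), compounds pinned in DMSO, FITC-labeled PTAP-motif peptide added (50 nM final); after 20 min binding at room temperature, polarization measured.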
# * marks the source's active call; other numbers are inactive results; i = inactive; ? = inconclusive; / = no result given; ! = a repeat was not active; [ ] = dose if it differs, or a comment. Most compounds without a hit are left out; they make up all but 6.8% or so of the library. Unless noted, calls follow the shape of the dose curve; as a rule, active = well fitted curve in the direction sought with a large enough effect; inconclusive = small, poorly fitted or top-dose-only effect, or another doubt; inactive = no such curve, though single readings can be large; an effect the other way counts as inactive or inconclusive. Potency is read from the fitted curve at half-maximal effect.
SMILES,SW480 rereplic,PINK1 expr mod,KB-V1 MDR tox,MCF10A rereplic,KB-3-1 tox,PTAP TSG101 blk
Cc1ccc(C)c2c1NC(C(=O)O)C1CC=CC21 (stereo not given),/,0%,?,/,i,/
Nc1ncnc(N2CCc3ccccc32)c1[N+](=O)[O-],3%,0%,13µM*,8%,?,1%
COc1ccccc1C(=O)Nc1ccc2c(c1)nc(CCNC(C)=O)n2C,-12%,-2%[38.3 µM],i,-4%,i,-15%
CCNc1nc(NCC)nc(SCCOc2ccc(C)cc2)n1,8%,11%,?,21µM*,?,-2%
CCNC(=S)NNC(=O)c1csc(C(C)C)c1,-2%,-5%,21µM*,-3%,?,0%
CCOC(=O)c1ccccc1NS(=O)(=O)c1c(-c2ccc(C)cc2)csc1C(=O)OC,/,3%,i,/,?,/
CCc1cc(C(=O)NCc2c(C)ncc3c2CCN(C(=O)C2=CCCC2)C3)no1,/,0%,/,/,/,/
CC1CCC(C(C)C)C(OC(=O)COC(=O)c2cc(O)ccc2N)C1 (stereo not given),26µM*,0%,i,23µM*,i,-2%
COC(=O)c1c(NC(=S)Nc2cc(OC)c(Cl)cc2OC)sc2c1CCCCC2,-2%,1%,21µM*,?,i,0%
CCOC(=O)c1cc2occc2n1CC(=O)N1CCCc2ccccc21,-2%,-3%,16µM*,9%,i,-2%
CCN(CC)CCCNC(=O)c1ccc(OCC(=O)Nc2ccccc2C(F)(F)F)c(OC)c1,?,4%,i,18µM*,?,-5%
NC(=O)COc1ccccc1/C=C1/SC(=O)N(CC(=O)N2CCc3ccccc3C2)C1=O,-1%,2%,15µM*,7%,i,2%
O=C(COC(=O)c1ccc([N+](=O)[O-])o1)NC1CCCC1,-3%,-1%,?,-1%,i,-3%
CCc1ccc(NC(=O)C(CC)n2c(=O)c(C(F)(F)F)nc3ccccc32)cc1 (stereo not given),/,?,i,/,i,/
CCn1nnc2cc(C(=O)Nc3cccc(Cl)c3C)ccc21,/,11%,?,/,i,/
Nc1ccc(Oc2ccc([N+](=O)[O-])cc2[N+](=O)[O-])cc1,9%,-7%[38.3 µM],i,3%,i,-8%
CN(Cc1ccc(F)cc1)C(=O)C(c1ccccc1)c1ccccc1,?,1%,i,-10%,i,-6%
CCc1nnc(NC(=O)c2ccc(S(=O)(=O)N3CCCc4ccccc43)cc2)o1,16µM*,/,?,9.2µM*,i,-11%
Cc1ccc(C(=O)c2cc([N+](=O)[O-])ccc2N2CCCCC2)cc1C,1.8µM*,6%,5.8µM*,?,2.9µM*,4%
O=C1c2cccnc2C(=O)N1CO,-5%,-3%,i,-1%,i,-7%
COc1cc2c(NC3CCN(C(C)C)CC3)nc(N3CCCN(C)CC3)nc2cc1OCCOCCN1CCCC1,/,0%,i,/,12µM*,/
CN(C)c1ccc(NC(=O)Cn2cc(S(=O)(=O)Cc3ccccc3Cl)c3ccccc32)cc1,/,7%,/,/,/,/
COc1ccccc1NC(=S)NC1CCCCC1,0%,0%,i,-1%,i,0%
Cc1cc([N+](=O)[O-])ccc1-c1ccc(C2Nc3ccccc3C(=O)N2O)o1 (stereo not given),?,?,i,10µM*,23µM*,2%
CCOc1ccccc1C1c2cc3c(cc2OC(C)(N2CCCC2)C1C)OCO3 (stereo not given),?,1%,i,-4%,i,3%
SMILES,SW480 rereplic,PINK1 expr mod,KB-V1 MDR tox,MCF10A rereplic,KB-3-1 tox,PTAP TSG101 blk
COC(=O)c1sccc1S(=O)(=O)N1CCN(c2cc(Cl)ccc2C)CC1,/,3%,i,/,i,/
NC(=O)c1oc2ccccc2c1NC(=O)c1ccc([N+](=O)[O-])o1,?,1%,7.3µM*,?,3.7µM*,-1%
CCCn1ccc2c(OCC(=O)NCc3ccccc3Cl)cccc2c1=O,/,1%,i,/,i,/
COc1cc(NC(=O)CCCc2nnc3n(CC(C)C)c(=O)c4sccc4n23)cc(OC)c1,/,0%,/,/,/,/
Cc1ccc(CNc2ccc(-c3nc(-c4ccncc4)no3)cc2[N+](=O)[O-])cc1,/,3%,i,/,i,/
Cc1cccc(C=Nc2ccccc2C(N)=O)c1,5.8µM*,12%[38.3 µM],6.5µM*,3.7µM*,23µM*,-7%
CCOc1ccc(S(=O)(=O)NCCC(=O)N2CC=C(c3ccccc3)CC2)cc1,-22%,-2%,?,?,13µM*,-6%
COc1cc(-c2noc(C)c2C#CC2(O)CCCCC2)cc(OC)c1OC,-2%,0%,15µM*!,0%,?,0%
Cc1cc(C2=NNC(=NC3CC3)SC2)c(C)n1Cc1ccco1,/,?,5.2µM*,6.5µM*,3.3µM*,-6%
CCO[C@H]1O[C@@H]([C@H](COCc2ccccc2)OCc2ccccc2)[C@@H](OCc2ccccc2)[C@H]1O,-2%[20.6 µM],/,/,3%[20.6 µM],/,/
CCOC(=O)c1ccc(-c2c(-c3cc(OC)c(OC)c(OC)c3)noc2C)cc1F,2.9µM*,3%,12µM*,1.5µM*,1.6µM*!,0%
CNc1ncnc2sc(-c3ccccc3)cc12,2%,-1%,9.2µM*,4%,?,-1%
CN(C)CC(O)CN(c1ccccc1)c1ccccc1 (stereo not given),-22%,-1%,i,-16%,i,2%
CC(=C1SC(=S)NC1=O)c1ccccc1,-4%,-3%,?,10%,i,-1%
COc1ccc2c(c1)sc1nc(-c3ccccc3)cn12,?,21%,?,?,2.3µM*,-1%
